Source: PubChem BioAssay AID1159580 (chemical genetic matrix, 2015)
Screen size: about 5,500 compounds; about 2,000 (36%) were called active. About 18% were inconclusive and are not listed. No stated cut-off is given here; in the data, active means normalized growth mostly below about 0.91 (no sharp cut-off); inconclusive means no clear call, values can overlap the other calls; inactive means mostly above about 0.92. The list shows a part of the results.

Assay: chemical genetic growth profiling, strain panel (AID 1159580);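 further: tested at 20 µM; growth read once vehicle control cultures reached saturation at 30 °C; 1 = growth at the plate median or of vehicle wells; lower values mean less growth of the strain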
Conditions: S. cerevisiae deletion strains, growth OD

Measured: normalized growth

COc1[nH]c2ccc(F)cc2c1C(=O)OCC1CCN(CCNS(C)(=O)=O)CC1
inactive: locus YAL040C, strain CLN3, active compounds read low 0.958 | locus YCL061C, strain MRC1 (second series), active compounds read low 0.994 | locus YDR150W, strain NUM1, active compounds read low 0.986 | locus YDR363W, strain ESC2, active compounds read low 0.995 | locus YER002W, strain NOP16, active compounds read low 1.01 | locus YGR078C, strain PAC10, active compounds read low 1.02 | locus YJR075W, strain HOC1, active compounds read low 1.01 | locus YNL153C, strain GIM3, active compounds read low 1.01 | locus YNL175C, strain NOP13, active compounds read low 1 | locus YNL197C, strain WHI3, active compounds read low 1.02 | locus YNL224C, strain SQS1, active compounds read low 1.01 | locus YOR083W, strain WHI5 (second series), active compounds read low 0.993 | locus YPL241C, strain CIN2, active compounds read low 1.01
